Only some compounds are listed: those with a hit (about 1.5% of all), similar ones and a draw of the others.
SK-BR-3 tox 24h: SK-BR-3 proliferation inhibitors, primary screen, cell-based, human, 24 h; SK-BR-3 viability, CellTiter-Glo ATP luminescence; stronger effect = lower value; viability, % at 10 µM; actives 0.47% (n = 41,000);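 active = viability at or below the median of all test compounds minus 3 SD, in both replicates if run twice, cut at about 45% in these data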;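 also: 100% = median untreated cell wells and 0% = median positive control drug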
Her2 expr inh: inhibitors of Her2 protein expression, primary screen, SKBR-3 cells, AlphaScreen, 66K library; HER2 level % of control, % at 10 µM; AID 645, 2007; SKBR-3 HER2 protein level, 18-24 h; stronger effect = lower value; actives 0.69% (n = 65,000); Receptor tyrosine-protein kinase erbB-2 (Homo sapiens), P04626;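 active = HER2 level under 5% of the carrier-only control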;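 also: 100% = DMSO carrier and 0% = 500 nM PU-H71 HSP90 inhibitor; lower value means stronger loss of Her2 protein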
Cathepsin G inh: human cathepsin G inhibitors, primary screen, biochemical, pooled compound mixtures, AMC fluorescence. actives 0.2% (n = 62,000). P08311. purified enzyme, AMC-tetrapeptide fluorescence. inhibition, % at 5 µM (by protocol);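 active = inhibition above 20% in each of the two mixture wells holding the compound; inactive = inhibition of 20% or less in either well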;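 also: 0% = enzyme control without mixture and 100% = blank lacking enzyme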
C1s inh: complement C1s protease inhibitors, primary screen, biochemical, 10-compound mixtures; purified C1s, fluorogenic AMC substrate, pooled mixtures; mean inhibition % of two 10-compound mixtures (stronger effect = higher value), % at 5 µM (by protocol); actives 0.16% (n = 62,000);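 active = inhibition above 20% in each of the two 10-compound mixture wells holding the compound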;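 also: 0% = enzyme wells lacking compound mixture and 100% = no-enzyme blank wells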
FXIIa mix inh: human factor XIIa inhibitors, primary screen, biochemical, pooled compound mixtures, fluorogenic substrate; purified FXIIa; inhibition, % at 5 µM; actives 0.2% (n = 62,000);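 also: 0% = enzyme without compound and 100% = no enzyme blank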
Target sequence (P00748 20-372 limits assumed): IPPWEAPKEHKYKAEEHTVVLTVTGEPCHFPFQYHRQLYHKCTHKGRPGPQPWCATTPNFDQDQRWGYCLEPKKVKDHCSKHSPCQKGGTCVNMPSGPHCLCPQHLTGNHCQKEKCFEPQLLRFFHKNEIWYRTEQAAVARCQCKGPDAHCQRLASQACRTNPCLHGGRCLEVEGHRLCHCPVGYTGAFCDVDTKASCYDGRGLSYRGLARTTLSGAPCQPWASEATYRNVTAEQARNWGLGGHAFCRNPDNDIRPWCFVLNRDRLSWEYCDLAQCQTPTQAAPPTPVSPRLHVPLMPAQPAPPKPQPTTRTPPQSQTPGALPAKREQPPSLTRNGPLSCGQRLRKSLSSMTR
Target sequence (P00748 373-615 limits assumed): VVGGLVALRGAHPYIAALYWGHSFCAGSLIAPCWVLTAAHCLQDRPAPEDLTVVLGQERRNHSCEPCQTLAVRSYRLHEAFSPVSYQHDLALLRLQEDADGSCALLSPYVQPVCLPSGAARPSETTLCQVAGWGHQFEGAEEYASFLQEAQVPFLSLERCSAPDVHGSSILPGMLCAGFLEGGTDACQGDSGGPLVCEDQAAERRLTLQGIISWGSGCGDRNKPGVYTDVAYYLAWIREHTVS
FXIa mix inh: FXIa protease inhibitors in compound pools, primary screen, biochemical, 10-compound mixtures | actives 0.19% (n = 62,000) | inhibition, % at 5 µM | purified FXIa, fluorogenic substrate, pooled mixtures;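 also: each value is inhibition by a whole ten-compound pool holding the compound; 0% = enzyme with no mixture and 100% = wells lacking enzyme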
An asterisk follows results filed as active; . = no result given. Rule as the data show it, unless noted: active = inhibition above about 20% (passing the limit was not always enough); inactive = the rest.

SMILES | SK-BR-3 tox 24h | Her2 expr inh | Cathepsin G inh | C1s inh | FXIIa mix inh | FXIa mix inh
CS(=O)(=O)N(CC(=O)N1CCN(c2cccc(Cl)c2)CC1)c1cccc(F)c1 | 89.3 | 118.9 | 9.8 | 11.4 | -4.5 | 8.6
CCOc1nc(C#N)nc(N2CCCCC2)n1 | 39.0* | 58.8 | -3.9 | -3.0 | -21.5 | 6.4
CCCCCCN=CC1=C(O)C(C(=O)OC)C(C)(C)CC1=O (centres undefined) | 93.0 | 71.6 | 3.0 | -1.2 | 11.0 | 1.9
CCc1ccc(C2CC(=O)N3CN(c4ccccc4)CSC3=C2C#N)cc1 (centres undefined) | . | -17.6* | -0.6 | 1.7 | 9.8 | 8.8
C=CCNC(=O)NS(=O)(=O)c1ccc(C)cc1 | 100.8 | 117.5 | 8.9 | 15.1 | 1.5 | 22.3*
CCOC(=O)c1cc(NC(=O)Nc2ccc(OC)c(OC)c2)c(C)nc1C | 85.4 | 58.1 | -1.9 | 1.5 | 8.9 | 28.7*
COc1ccc(C(=O)C(CN2CCCC2)c2ccccc2)cc1 (centres undefined) | 115.1 | -6.9* | . | . | . | .
CC(=O)OCCNC(=O)c1cc2ccccc2oc1=O | 93.1 | 110.5 | -11.9 | -16.7 | 4.5 | 5.0
CCOc1nc(OCC)nc(N2CCC(C)CC2)n1 | . | 129.8 | -0.5 | -16.7 | -4.6 | -0.9
Cc1ccc(C)c2[nH]c(=O)c(CCNC(=O)C(C)(C)C)cc12 | . | . | -1.2 | -0.4 | -15.7 | 4.4
COc1ccc2c(c1)CCc1c(C(=O)Nc3ccc(OC)c(OC)c3)noc1-2 | 83.4 | 81.7 | 37.1* | 18.7 | -3.8 | 6.6
CN(C)CCNC(=O)c1cc2ccccc2oc1=O | 86.7 | 90.9 | 13.3 | 10.6 | 21.3* | 3.4
CCCn1c(SCC(=O)Nc2sc(C)c(C)c2C(=O)OC)nc2c1c(=O)n(C)c(=O)n2C | 90.2 | 109.9 | 5.4 | 7.4 | -4.2 | 9.0
COc1ccc2c(c1)CCc1c(C(=O)NCCc3ccc(OC)c(OC)c3)noc1-2 | 69.1 | 78.3 | 52.3 | -15.5 | -0.2 | 3.8
CCOc1ccccc1Nc1nc(N)nc(CN(C)C2CCCCC2)n1 | 89.0 | 93.2 | 2.1 | -66.9 | -20.6 | 0.8
CN1C(=O)C(C(=O)NC(C)(C)C)C2c3ccccc3OC13CCCCC23 (centres undefined) | 98.1 | -29.9* | 8.8 | 0.9 | -3.6 | 0.8
CCOC(=O)c1c(NC(=O)CSc2nc3c(c(=O)n(C)c(=O)n3C)n2CC)sc(C)c1C | 43.9* | 16.0 | 7.3 | -25.2 | 9.8 | -8.1
COc1ccc(NC(=O)Nc2ccccc2C(N)=O)cc1OC | 95.6 | 99.7 | 9.7 | -2.8 | 8.1 | 0.4
Cc1ccc(NC(=O)CN(C)c2ccc(S(=O)(=O)N3CCN(C)CC3)cn2)cc1 | . | 107.6 | -6.8 | -40.8 | -0.5 | 28.8
O=C(CSc1nc2cc(Cl)ccc2o1)c1cccs1 | . | 104.3 | -4.5 | 2.1 | 1.2 | 4.4
CCOC(=O)C(NC(C)=O)(N1CCc2ccccc2C1)C(F)(F)F (centres undefined) | 86.8 | -17.5* | 3.5 | -3.0 | 8.3 | 4.6
COc1ccc(C(=O)CCN2CCCCCC2)cc1 | 109.9 | 22.9 | -1.4 | -12.6 | 1.6 | 7.9
COc1ccc2c(c1)CCc1c(C(=O)NCc3ccc(F)cc3)noc1-2 | . | 109.1 | 92.5* | 43.9* | 4.3 | 26.7
O=C(c1ccc(F)cc1)C(CN1CCOCC1)c1ccccc1 (centres undefined) | 22.2* | -19.2* | -3.0 | 1.9 | 3.1 | 4.4
O=C1CN(CC(=O)N2CCOCC2)c2ccccc2O1 | 99.8 | 84.9 | -3.2 | -2.3 | 21.9* | 8.7
SMILES | SK-BR-3 tox 24h | Her2 expr inh | Cathepsin G inh | C1s inh | FXIIa mix inh | FXIa mix inh
N#CCCS(=O)(=O)c1nnnn1-c1ccccc1 | 209.4 | -1.1* | 0.6 | -26.3 | 7.3 | 2.2
O=C1CN(CC(=O)N2CCCCC2)c2ccccc2O1 | 73.3 | 73.3 | 8.7 | 4.9 | 4.7 | 0.2
O=S(=O)(CC(CN1CCCC1)N1CCCC1)c1ccc2ccccc2c1 (centres undefined) | 95.8 | -12.8* | 1.6 | 2.7 | 1.8 | -2.5
COC(=O)c1sc(NC(=O)c2ccco2)nc1C | . | 91.4 | -4.0 | -74.3 | 25.9 | -9.2
Cc1nc(NC(=O)c2ccco2)sc1C(=O)Nc1ccc(Br)cc1 | . | -3.0* | 6.1 | -0.1 | -0.4 | 8.6
C=CCSC1=N/C(=C\C=C\c2ccco2)C(=O)S1 | . | 2.1* | . | . | . | .

Screening results (PubChem BioAssay)
